PubChem BioAssay AID1159580 (chemical genetic matrix, 2015)
Where “and” joins values, the source holds several entries; their conditions need not be identical. Equal entries are not always repeated. Screen size: about 5,500 compounds; about 2,000 (36%) were called active. Another 18% or so got no clear call; they are omitted. No stated cut-off is given here; in the data, active means normalized growth mostly below about 0.91 (no sharp cut-off); inconclusive means no clear call, values can overlap the other calls; inactive means mostly above about 0.92. Some of the results follow.

Test: chemical genetic growth profiling, strain panel (AID 1159580);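 further: tested at 20 µM; growth read once vehicle control cultures reached saturation at 30 °C; 1 = growth at the plate median or of vehicle wells; lower values mean less growth of the strain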
Conditions: S. cerevisiae deletion strains, growth OD
[1] = locus YJR075W, strain HOC1, active compounds read low
[2] = locus YNL128W, strain TEP1, active compounds read low
[3] = locus YNL322C, strain KRE1, active compounds read low

Measured: normalized growth

COC(=O)/C=C/C(C)=C/C=C/C(C)=C/C=C/C=C(C)/C=C/C=C(C)/C=C/C(=O)O
active: locus YLR113W, strain HOG1, active compounds read low 0.844
inactive: locus YAL013W, strain DEP1, active compounds read low 1 | locus YAL021C, strain ccr4, active compounds read low 1.02 | locus YAL026C, strain drs2, active compounds read low 1.02 | locus YAL030W, strain snc1, active compounds read low 1.02 | locus YBL061C, strain skt5, active compounds read low 1.04 | locus YBR009C, strain hhf1, active compounds read low 1.02 | locus YBR021W, strain FUR4, active compounds read low 1.03 | locus YBR023C, strain chs3, active compounds read low 1.03 | locus YBR171W, strain sec66, active compounds read low 1.03 | locus YBR229C, strain ROT2, active compounds read low 1.02 | locus YBR231C, strain swc5, active compounds read low 1.02 | locus YBR279W, strain paf1, active compounds read low 0.988 | locus YCL011C, strain gbp2, active compounds read low 1.02 | locus YCL016C, strain dcc1, active compounds read low 1.02 | locus YCL029C, strain bik1, active compounds read low 1.01 | locus YCL061C, strain MRC1, active compounds read low 1.02 | locus YCL069W, strain vba3, active compounds read low 1.02 | locus YCR088W, strain abp1, active compounds read low 1.02 | locus YDL005C, strain med2, active compounds read low 1.01 | locus YDL035C, strain GPR1, active compounds read low 1.02 | locus YDL040C, strain nat1, active compounds read low 1.01 | locus YDL074C, strain BRE1, active compounds read low 1 | locus YDL101C, strain DUN1, active compounds read low 1.02 | locus YDL134C, strain PPH21, active compounds read low 1.04 | locus YDL185W, strain tfp1, active compounds read low 1.02 | locus YDL192W, strain arf1, active compounds read low 1.01 | locus YDR001C, strain nth1, active compounds read low 1.03 | locus YDR069C, strain doa4, active compounds read low 1.04 | locus YDR101C, strain arx1, active compounds read low 0.997 | locus YDR137W, strain rgp1, active compounds read low 1.05 | locus YDR150W, strain NUM1, active compounds read low 1.02 | locus YDR159W, strain sac3, active compounds read low 1.05 | locus YDR162C, strain NBP2, active compounds read low 1.03 | locus YDR195W, strain ref2 0.993 | locus YDR297W, strain sur2, active compounds read low 1.03 | locus YDR318W, strain mcm21, active compounds read low 1 | locus YDR334W, strain swr1, active compounds read low 1.02 | locus YDR335W, strain msn5, active compounds read low 1.02 | locus YDR388W, active compounds read low 0.998 | locus YDR392W, strain spt3, active compounds read low 1.03 | locus YDR502C, strain sam2, active compounds read low 1.01 | locus YEL003W, strain gim4, active compounds read low 1.02 | locus YEL037C, strain rad23, active compounds read low 1.02 | locus YEL061C, strain CIN8 (second series), active compounds read low 1.01 | locus YEL061C, strain CIN8, active compounds read low 1.01 | locus YER015W, strain faa2, active compounds read low 1.02 | locus YER016W, strain bim1, active compounds read low 1.01 | locus YER110C, active compounds read low 0.989 | locus YER111C, strain swi4, active compounds read low 1.02 | locus YER155C, strain BEM2 (second series), active compounds read low 1.03 | locus YER155C, strain BEM2, active compounds read low 0.994 | locus YER167W, strain BCK2, active compounds read low 1.01 | locus YFR010W, strain ubp6, active compounds read low 1.02 | locus YGL078C, strain dbp3, active compounds read low 0.993 | locus YGL086W, strain mad1, active compounds read low 0.986 | locus YGL167C, strain pmr1, active compounds read low 1.03 | locus YGL173C, strain kem1, active compounds read low 1.02 | locus YGL227W, strain vid30, active compounds read low 1.03 | locus YGL240W, strain doc1, active compounds read low 1.02 | locus YGL248W, strain PDE1, active compounds read low 1.02 | locus YGL253W, strain hxk2, active compounds read low 1.02 | locus YGR078C, strain PAC10, active compounds read low 1.03 | locus YGR135W, strain pre9, active compounds read low 1 | locus YGR252W, strain gcn5, active compounds read low 0.983 | locus YHR013C, strain ard1, active compounds read low 1.01 | locus YHR027C, strain rpn1, active compounds read low 1.03 | locus YHR030C, strain SLT2, active compounds read low 1.02 and 0.885 | locus YHR079C, strain IRE1 (second series), active compounds read low 0.986 | locus YHR079C, strain IRE1, active compounds read low 0.897 | locus YHR094C, strain hxt1, active compounds read low 0.994 | locus YHR129C, strain ARP1, active compounds read low 1.01 | locus YHR142W, strain chs7, active compounds read low 1.03 | locus YHR200W, strain rpn10, active compounds read low 1.01 | locus YIL066C, strain RNR3, active compounds read low 1.03 | locus YIL073C, strain SPO22, active compounds read low 1.01 | locus YIL125W, strain kgd1, active compounds read low 0.997 | locus YIR030C, strain dcg1, active compounds read low 0.995 | locus YJL092W, strain hpr5, active compounds read low 1.03 | locus YJL095W, strain BCK1 (second series), active compounds read low 1.02 | locus YJL095W, strain BCK1, active compounds read low 1.04 and 0.924 | locus YJL115W, strain asf1, active compounds read low 1.01 | locus YJL129C, strain trk1, active compounds read low 1.02 | locus YJL134W, strain LCB3, active compounds read low 1.01 | locus YJL154C, strain vps35, active compounds read low 1.01 | locus YJL164C, strain tpk1, active compounds read low 1.03 | locus YJL166W, strain qcr8, active compounds read low 1.03 | locus YJL168C, strain set2, active compounds read low 0.994 | locus YJL187C, strain SWE1 (second series), active compounds read low 1.03 | locus YJL187C, strain SWE1, active compounds read low 1.02 | locus YJR043C, strain POL32, active compounds read low 1.03 | locus YJR066W, strain TOR1, active compounds read low 0.898 | [1] 1.04 | locus YKL009W, strain mrt4, active compounds read low 0.996 | locus YKL068W, active compounds read low 1.01 | locus YKL085W, strain MDH1 (second series), active compounds read low 0.989 | locus YKL085W, strain MDH1, active compounds read low 0.989 | locus YKL160W, strain elf1, active compounds read low 1.02 | locus YKL190W, strain CNB1, active compounds read low 1.01 | locus YKR001C, strain vps1, active compounds read low 1.01 | locus YKR026C, strain gcn3, active compounds read low 1.02 | locus YKR091W, strain srl3, active compounds read low 1.02 | locus YLL001W, strain dnm1, active compounds read low 1.02 | locus YLL026W, active compounds read low 1.02 | locus YLL041C, strain sdh2, active compounds read low 1.02 | locus YLR027C, strain aat2, active compounds read low 1.02 | locus YLR039C, strain RIC1, active compounds read low 1.08 | locus YLR058C, strain SHM2, active compounds read low 1.01 | locus YLR102C, strain apc9, active compounds read low 0.988 | locus YLR221C, strain rsa3, active compounds read low 1.02 | locus YLR258W, strain gsy2, active compounds read low 1.02 | locus YLR262C, strain YPT6 (second series), active compounds read low 1.06 | locus YLR262C, strain YPT6, active compounds read low 1.04 | locus YLR268W, strain sec22, active compounds read low 1.02 | locus YLR320W, strain mms22, active compounds read low 1.04 | locus YLR330W, strain CHS5, active compounds read low 1.02 | locus YLR342W, strain FKS1 (second series), active compounds read low 1.01 | locus YLR342W, strain FKS1, active compounds read low 1.03 | locus YLR357W, strain rsc2, active compounds read low 1.02 | locus YLR370C, strain arc18, active compounds read low 1.02 | locus YLR371W, strain rom2, active compounds read low 0.988 | locus YLR384C, strain iki3, active compounds read low 1.02 | locus YLR418C, strain cdc73, active compounds read low 1.01 | locus YML016C, strain PPZ1, active compounds read low 1.02 | locus YML032C, strain rad52, active compounds read low 0.982 | locus YML120C, strain ndi1, active compounds read low 1.02 | locus YML124C, strain tub3, active compounds read low 0.996 | locus YMR058W, strain fet3, active compounds read low 1.03 | locus YMR078C, strain ctf18, active compounds read low 0.993 | locus YMR125W, strain sto1, active compounds read low 1.01 | locus YMR129W, active compounds read low 1.02 | locus YMR205C, strain PFK2, active compounds read low 1.03 | locus YMR223W, strain ubp8, active compounds read low 1.01 | locus YMR231W, strain pep5, active compounds read low 1.01 | locus YMR263W, strain SAP30, active compounds read low 1.02 | locus YMR307W, strain GAS1, active compounds read low 1.04 | locus YNL067W, strain RPL9B, active compounds read low 1.02 | locus YNL071W, strain lat1, active compounds read low 1.02 | [2] 1.01 | locus YNL183C, strain NPR1, active compounds read low 0.908 | locus YNL209W, strain ssb2, active compounds read low 1.02 | locus YNL233W, strain BNI4, active compounds read low 1.03 | locus YNL248C, strain rpa49, active compounds read low 1.01 | locus YNL250W, strain rad50, active compounds read low 0.986 | locus YNL271C, strain bni1, active compounds read low 0.998 | locus YNL298W, strain CLA4, active compounds read low 0.991 | locus YNL307C, strain MCK1, active compounds read low 1 | locus YNL322C, strain KRE1 (second series), active compounds read low 1.02 | [3] 1.01 | locus YNR049C, strain mso1, active compounds read low 1.02 | locus YNR052C, strain pop2, active compounds read low 0.998 | locus YOL006C, strain TOP1, active compounds read low 1.11 | locus YOL012C, strain htz1 1.19 | locus YOL147C, strain pex11, active compounds read low 0.996 | locus YOR001W, strain rrp6, active compounds read low 1.02 | locus YOR061W, strain CKA2, active compounds read low 1.02 | locus YOR069W, strain VPS5, active compounds read low 1.01 | locus YOR070C, strain gyp1, active compounds read low 1.02 | locus YOR080W, strain dia2, active compounds read low 1.02 | locus YOR083W, strain WHI5, active compounds read low 1.01 | locus YOR106W, strain vam3, active compounds read low 1.02 | locus YOR136W, strain idh2, active compounds read low 1 | locus YOR144C, strain elg1, active compounds read low 1 | locus YOR184W, strain ser1, active compounds read low 1.01 | locus YOR231W, strain MKK1, active compounds read low 0.901 | locus YOR265W, strain rbl2, active compounds read low 1.02 | locus YOR270C, strain vph1, active compounds read low 0.954 | locus YOR290C, strain snf2, active compounds read low 1.02 | locus YOR316C, strain cot1, active compounds read low 0.989 | locus YPL051W, strain arl3, active compounds read low 1.02 | locus YPL078C, strain atp4, active compounds read low 1.02 | locus YPL106C, strain sse1, active compounds read low 1.05 | locus YPL240C, strain hsp82, active compounds read low 1.03 | locus YPL256C, strain CLN2, active compounds read low 0.894 | locus YPR119W, strain clb2, active compounds read low 1 | locus YPR141C, strain kar3, active compounds read low 0.995 | locus YPR163C, strain tif3, active compounds read low 1 | locus YPR167C, strain met16, active compounds read low 0.996 | strain wtn01, active compounds read low 1.01

O=C(O)/C=C/C(=O)O
inactive: locus YAL040C, strain CLN3, active compounds read low 1.02 | locus YCL061C, strain MRC1 (second series), active compounds read low 1.01 | locus YDR363W, strain ESC2, active compounds read low 1.01 | locus YER002W, strain NOP16, active compounds read low 1.04 | [1] 1.01 | [2] 1.01 | locus YNL175C, strain NOP13, active compounds read low 1.01 | locus YNL197C, strain WHI3, active compounds read low 1 | locus YNL224C, strain SQS1, active compounds read low 1 | [3] 1.02 | locus YOR083W, strain WHI5 (second series), active compounds read low 1 | locus YPL055C, strain LGE1, active compounds read low 1.02
